Results on 27 molecules are retold here after PMC12136788.

B1: 201281127_201284068_384_CDS_ENSG00000196141_ENST00000360760|human|control|control (ssRNA)
RNA: GGGAGUUCUACAGUCCGACGAUCCGGCUGCAGGGGCCCUGCCUCAGGCCUCUCCACCUUGUCUUUAGCAUCUUUGUUGCCUUGAUGCUGCUUGGACUUGCUUCUUUUUCUUUUAUUGUUCUUCUUUUUUCCUGUCAUAUUCCACAACAGAGGAUUGAGCAUCA
B2: chr4:144460044:144460045:+_ENSG00000153147_ENST00000283131|hu_mus|hu_hu_hu_mus_False|1_78 (ssRNA)
RNA: GGGAGUUCUACAGUCCGACGAUCACGGUCCAUAGCCUGAAGAUCAACUUGCGGAUUCCAAUCAGAAUCAUAUAAAAUGACUACAUCAGCAGUUGCAAGAUUGAUGCCCAGACCACCAGCACGUGUGCUUAGCAUAAAAACAAACAACAGAGGAUUGAGCAUCA
B3: 32049908_32050383_1188_CDS_ENSMUSG00000039262_ENSMUST00000036691|mouse|control|control (ssRNA)
RNA: GGGAGUUCUACAGUCCGACGAUCUUCUUUCCCAUCUUGGUCGUUCAUCUGGAACUGUCUGAAAGGAACACGGGGUUCCAGGCGGAGCUGAGGAAGGGGAAAAGAGCUUCGUUCCACCGUAGUCUGGUUCUCUGAUGACUGUGGCAACAGAGGAUUGAGCAUCA
B4: chr16:1859243:1859244:-_ENSG00000063854_ENST00000397353|hu_mus|FALSE|FALSE (ssRNA)
RNA: GGGAGUUCUACAGUCCGACGAUCAAUUAACUGAAAAGUAGACUGUCCUGCAUUAGCAGCAGGCCAGUCGGUUAGAAGUCCCUGUCCCAGCGUGGGUGUGCCUCAGUCCCGAGGCACCUUGAACUGGUCCUUCUCCCUGCGGAUCAACAGAGGAUUGAGCAUCA
B5: chr10:70021928:70021929:-_ENSMUSG00000037747_ENSMUST00000162251|mus_mus|motif|central (ssRNA)
RNA: GGGAGUUCUACAGUCCGACGAUCAUGCAUGCUUCAGUGGGGACAUCUGAUGGCAGAUGGACAACAGAGGGUAAUGCUCCGGUGGGAAGACAGGGUGUGUGGGGCGGGGAAGGGGCGAAAGUGGUGUUAGCGUCCGACACUGAUCAACAGAGGAUUGAGCAUCA
B6: chr19:15981513:15981514:-_ENSMUSG00000024640_ENSMUST00000025542|mus_hu|motif|central (ssRNA)
RNA: GGGAGUUCUACAGUCCGACGAUCUAAAGCAUCAUCUCCUUUGGCAUUGCCAAUGCGGAAUGGAAUAUUCAUCUUGCUUCGGUUUUGGGGCUCCACUGGACAAACGUAGAAUCCUUGAGAAUUAUCAAUAAUCUCAUAAAUUGUCAACAGAGGAUUGAGCAUCA
B7: chr10:70021928:70021929:-_ENSMUSG00000037747_ENSMUST00000162251|mus_hu|FALSE|FALSE (ssRNA)
RNA: GGGAGUUCUACAGUCCGACGAUCAUGCUUCAGUGGAAAACAUCUGGUGAUAAAAAUGGACAACAGAGGACCAAUGCUCCUAAGGGAGGAAAAGGGGCUGAGUAAGAAUAAGAAAAGUGGGCAUUAACGUCCAACACUGAUAUUCAACAGAGGAUUGAGCAUCA
B8: 181288587_181288707_5387_3pUTR_ENSMUSG00000000826_ENSMUST00000072334|mouse|control|control (ssRNA)
RNA: GGGAGUUCUACAGUCCGACGAUCUCAUAAUCCAGUGGCUUGGUUUGGCCAUUAAGACCAGAGGACAUGGUUACUUGCUCUGGAGUAAAAAGCUAGAGCUGUUAGGCAAGAAUUCAACCACUAAGGGGCCAGACACUGUGAGGGCAACAGAGGAUUGAGCAUCA
B9: chr2:122485053:122485054:-_ENSG00000155438_ENST00000285814|hu_mus|FALSE|FALSE (ssRNA)
RNA: GGGAGUUCUACAGUCCGACGAUCUAAGCCUGAGUUUCAUAAGGAUAGUAAAACUGAGGGACCGAUGAAGCCUGAAGACAAAUUCAGGACAGGAAAGGGCACAGUCAGGUUCCCAGUGGCUUUCCUCACUGGAAAACCAAACAUCAACAGAGGAUUGAGCAUCA
B10: chr11:54532911:54532912:-_ENSMUSG00000052298_ENSMUST00000064104|mus_mus|motif|central (ssRNA)
RNA: GGGAGUUCUACAGUCCGACGAUCGCAGAGGGGCUGGAGGUGCAAUGAAAAGGCUUAAAAUGGAAAAAUUACAAUACAGUGCGGGCAGUCACAGAAAAGACCAUGCUAAGAUCCGAUCCAUGUCAAUUAAACAUUGAAAAUUCACAACAGAGGAUUGAGCAUCA
B11: chr10:70021928:70021929:-_ENSMUSG00000037747_ENSMUST00000162251|mus_hu|motif|central (ssRNA)
RNA: B7 RNA with U80G, A81G
B12: chr19:16212804:16212805:+_ENSG00000167460_ENST00000300933|hu_mus|hu_hu_hu_mus_False|18_68 (ssRNA)
RNA: GGGAGUUCUACAGUCCGACGAUCAACAAUUCUGGAGUGAAGGAAAGAUGUAACAUGGAACAGCAUUCCAUCUAUUACAGAAGGCACAUGGGCAACAAUGAUCACCCCAGCAUUCUCCUACGUUGACCUUAAAGACAAUCUGUUCAACAGAGGAUUGAGCAUCA
B13: chr17:35122734:35122735:+_ENSMUSG00000007050_ENSMUST00000114011|mus_mus|FALSE|FALSE (ssRNA)
RNA: GGGAGUUCUACAGUCCGACGAUCUCCAUCCCUCAAAUGUAUUACAUGUCGCCACGGAAGGGCUUAGGAUGCUGCUCCCAUCUCCAGGAAAGAUGAGAAAAAGGUACAGACUGGGAGCCAGUCCAGGACCAUUCUGCAGUUCCUCAACAGAGGAUUGAGCAUCA
B14: 19988787_19988907_277_5pUTR_ENSG00000144566_ENST00000273047|human|control|control (ssRNA)
RNA: GGGAGUUCUACAGUCCGACGAUCCGGCGUCGCCUGCUCUUAGCGCCGCUCCCCUCACACUGGACUGUGCGGGGCUCGUGCCGUGGUGCCGCCCCUGUCGGGCUCCGUCUCCGCCUCUCGCCGCUCCCCCUUCCUCUUUCCUUUCAACAGAGGAUUGAGCAUCA
B15: 178098831_178098951_708_CDS_ENSG00000116044_ENST00000397062|human|control|control (ssRNA)
RNA: GGGAGUUCUACAGUCCGACGAUCGAAAAAGGCUUUCUCUUGCUCCUUUUGGAGUUGUUCUUGUCUUUCCUUUUCAAGUUUUUUCUGUUUUUCCAGCUCAUACUCUUUCCGUCGCUGACUGAAGUCAAAUACUUCUCGACUUACCAACAGAGGAUUGAGCAUCA
B16: chr10:1038518:1038519:+_ENSG00000107937_ENST00000545048|hu_hu|hu_hu_hu_mus_False|68_68 (ssRNA)
RNA: GGGAGUUCUACAGUCCGACGAUCCAGUCUGUCAUGGUAAUUCUGUUGAGUAAAUUUGACUUUUCUCAUGUAAAAAUGUCGAAUCCGAUGAAUUUGAUAAUGUUUAUGAAUAACCGUUGGAGUCUUUCGUUGAGUCUUGGAUAACAACAGAGGAUUGAGCAUCA
B17: chr8:30550554:30550555:-_ENSG00000104687_ENST00000414019|hu_mus|FALSE|FALSE (ssRNA)
RNA: GGGAGUUCUACAGUCCGACGAUCGCCGGCAUUCUCCAGUUCCUCGGUGCAGUUGGAACUGAUGAGUGAAUCAAAAUUUCUCAGUACCUUAUCAUGCCUGAUCAUAAGAGAUGUCUUGGAGCCCAGGGCAGAGAGGAUGCCCGCCAACAGAGGAUUGAGCAUCA
B18: chr6:106728040:106728041:+_ENSMUSG00000013736_ENSMUST00000057578|mus_mus|FALSE|FALSE (ssRNA)
RNA: GGGAGUUCUACAGUCCGACGAUCAGGAGCCACACCAAGAUCAUAGAUCAGGUGGAUCAAAUGGUUUACAUGGUCACCAGUAAGAAUUUUCUUCAGUUCUACCCAAAUCCUCUCUCCUGAUAUUCCAGCCAAACCUUUGGCAUUCAACAGAGGAUUGAGCAUCA
B19: chr22:19452774:19452775:-_ENSG00000070010_ENST00000399523|hu_hu|hu_hu_hu_mus_False|88_108 (ssRNA)
RNA: GGGAGUUCUACAGUCCGACGAUCCUUUUCAUUAUAGUUGAUAGCAAUCACAUCCCCAGUCGUCAGACAGGCGAAGUUUCUCAAUGCAUUUUCUAAUACCGCUUUAGGGUUGGUAAUAUCCAGGAAGUCUGGGCUCUGAGGCUGCAACAGAGGAUUGAGCAUCA
B20: chr7:148083511:148083512:+_ENSMUSG00000025487_ENSMUST00000026560|mus_mus|motif|central (ssRNA)
RNA: GGGAGUUCUACAGUCCGACGAUCCAAAUCCAGCACUCGCGGCUGCACCCACGUCAUGUGAACCCGCUUGUCCACCUCGUCGGUGCUGCCUCUCACCAGCCCCACCGAGAGUGCCUUCAUCACCAGCAACUCCACCUUGUUGACCAACAGAGGAUUGAGCAUCA
B21: 118497214_118499730_2480_CDS_ENSG00000065183_ENST00000349139|human|control|control (ssRNA)
RNA: GGGAGUUCUACAGUCCGACGAUCAUAAGAGAAAGGCAGCACAAGUAGAGAUUCUUCCAGCUCACUCGACUUGAUCCCUUUAAAAAUCUCUAAUACAUAAGCUGAAGGUGAGAUACUGCCAUAAGCCAUUAGGAUGGGGUUGCUCAACAGAGGAUUGAGCAUCA
B22: chr12:48362563:48362564:+_ENSG00000134291_ENST00000256686|hu_hu|hu_hu_hu_mus_False|68_68 (ssRNA)
RNA: GGGAGUUCUACAGUCCGACGAUCUCCGUCAAGCCCUUCGAUAGACCCUUGCGGGGGAAACUGUAAUAAUUCUAACUGGGGAAGGAAAAGAAACGCCAAAAACUUUCCAAAAAGCGGGGGUGGGGUGAGGCGGGAGGGGGAGGUCAACAGAGGAUUGAGCAUCA
B23: chr12:48362563:48362564:+_ENSG00000134291_ENST00000256686|hu_hu|hu_hu_hu_mus_False|68_108 (ssRNA)
RNA: B22 RNA with U28A, C29A, A30G, A31G, C33U, C34G, C35A, U36A
B24: chr12:48362563:48362564:+_ENSG00000134291_ENST00000256686|hu_hu|hu_hu_hu_mus_False|1_68 (ssRNA)
RNA: B22 RNA with G137U, G138U, A140G, G142A, U143A
B25: chr9:127911758:127911759:-_ENSG00000119414_ENST00000373547|hu_mus|FALSE|FALSE (ssRNA)
RNA: GGGAGUUCUACAGUCCGACGAUCUCUCAAACGAGUCCAAGGUGGGGUAGGAGGAGUGACAAAACUGAUAGAAAAACACUGCUAUUGACACCAUAACAAACAAUAAAUUUAGAUAAUUUAAAAUUAAAAAAAAAGGCAAGAGGCCAACAGAGGAUUGAGCAUCA
B26: chr9:127911758:127911759:-_ENSG00000119414_ENST00000373547|hu_mus|motif|central (ssRNA)
RNA: B25 RNA with U82G, A83G
B27: chr16:46836887:46836888:-_ENSG00000155330_ENST00000285697|hu_mus|motif|central (ssRNA)
RNA: GGGAGUUCUACAGUCCGACGAUCACCAACAGAGUUUGAAGACAAAUAUCAGAGAAUAAGUCUUUGAUUGAUAAUUUUUCGGUUUAUUUCUGCCAAGGCAACUGAAAACACGAAAGCCUUCUCAUCAGAGAGGUUAGCAUAGAUCAACAGAGGAUUGAGCAUCA

Positions count from the first letter of the chain named. Whole data set: some 24,000 sequences, median “enrichment r” near 0.99, cut for the highest 2% near 3.7. Many of the other results were omitted from the sample, so the highest values are more common in it than they were.

For the assay, the target named is T1, UNK ZnF1-3 (human, UniProt Q9C0B0 31-174).
T1 sequence: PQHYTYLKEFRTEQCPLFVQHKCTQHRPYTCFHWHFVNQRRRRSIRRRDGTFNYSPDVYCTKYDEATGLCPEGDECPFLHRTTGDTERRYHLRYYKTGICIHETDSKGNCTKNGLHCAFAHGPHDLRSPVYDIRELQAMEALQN
The assay can be described thus: nsRBNS (natural sequence RNA bind-n-seq); RBNS binding buffer (assumed for nsRBNS): 25 mM Tris pH 7.5, 150 mM KCl, 3 mM MgCl2, 0.01% Triton X-100, 500 ug/ml BSA, 20 U/ml SUPERase-In, 4 C; UNK is unkempt and MSI1 is Musashi-1; names of the RNAs are library labels; protein concentration not given here; high values mean tight binding.
On to B1, for which the binding signal was 0.308 enrichment R.
As for B2, the binding signal came to 1.34 enrichment R.
On to B3, for which the binding signal was determined as 0.807 enrichment R.
In turn, B4 returned a binding signal of 0.931 enrichment R.
B5 had a binding signal of 1.77 enrichment R.
Consider B6, for which the binding signal came out at 0.859 enrichment R.
The molecule B7 showed a binding signal of 4.68 enrichment R.
On to B8, for which the binding signal was 1.11 enrichment R.
As for B9, the figure is 0.908 enrichment R.
B10: the binding signal turned out to be 4.45 enrichment R.
Molecule B11 yielded a binding signal of 4.93 enrichment R.
Under B12 stands 0.856 enrichment R.
B13 yielded a binding signal of 1.03 enrichment R.
As for B14, the figure is 0.72 enrichment R; as for B15, 0.134 enrichment R.
Under B16 stands 0.535 enrichment R; under B17, 1.28 enrichment R; under B18, 0.982 enrichment R.
B19 gave a binding signal of 0.864 enrichment R.
As for B20, the binding signal worked out at 0.75 enrichment R.
Under B21 stands 1.8 enrichment R; under B22, 4.07 enrichment R.
As for B23, the figure is 3.2 enrichment R; as for B24, 3.33 enrichment R.
For the molecule B25, the binding signal amounted to 10.5 enrichment R.
For B26, the binding signal amounted to 14 enrichment R.
B27 registered a binding signal of 0.868 enrichment R.
